Measured values taken from PubChem BioAssay AID1159580 (chemical genetic matrix, 2015).
Several values for one entry are separate records, joined by “and”; a condition that tells them apart may be missing. Equal entries are not always repeated. Hit rate of the full screen: of about 5,500 compounds, about 2,000 (36%) were called active. Another 18% or so got no clear call; they are omitted. Cut-off read from the data, not from the text of the source: active = normalized growth mostly below about 0.91 (no sharp cut-off); inconclusive = no clear call, values can overlap the other calls; inactive = mostly above about 0.92. The list shows a part of the results.

Assay: chemical genetic growth profiling, strain panel (AID 1159580);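 note: tested at 20 µM; growth read once vehicle control cultures reached saturation at 30 °C; 1 = growth at the plate median or of vehicle wells; lower values mean less growth of the strain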
Conditions: S. cerevisiae deletion strains, growth OD

Measured: normalized growth

COc1ccc(C[C@H]2NC[C@H](O)[C@H]2OC(C)=O)cc1
0.596 (active) and 0.961 (inactive): locus YJL095W, strain BCK1, stronger effect = lower value
active: locus YAL013W, strain DEP1, stronger effect = lower value 0.0582 | locus YAL021C, strain ccr4, stronger effect = lower value 0.397 | locus YAL026C, strain drs2, stronger effect = lower value 0.762 | locus YAL030W, strain snc1, stronger effect = lower value 0.713 | locus YBL061C, strain skt5, stronger effect = lower value 0.803 | locus YBR009C, strain hhf1, stronger effect = lower value 0.516 | locus YBR023C, strain chs3, stronger effect = lower value 0.823 | locus YBR231C, strain swc5, stronger effect = lower value 0.648 | locus YBR279W, strain paf1, stronger effect = lower value 0.869 | locus YCL011C, strain gbp2, stronger effect = lower value 0.659 | locus YCL016C, strain dcc1, stronger effect = lower value 0.791 | locus YCL069W, strain vba3, stronger effect = lower value 0.904 | locus YCR088W, strain abp1, stronger effect = lower value 0.835 | locus YDL005C, strain med2, stronger effect = lower value 0.122 | locus YDL035C, strain GPR1, stronger effect = lower value 0.222 | locus YDL074C, strain BRE1, stronger effect = lower value 0.242 | locus YDL101C, strain DUN1, stronger effect = lower value 0.306 | locus YDL134C, strain PPH21, stronger effect = lower value 0.533 | locus YDL192W, strain arf1, stronger effect = lower value 0.447 | locus YDR069C, strain doa4, stronger effect = lower value 0.117 | locus YDR101C, strain arx1, stronger effect = lower value 0.874 | locus YDR150W, strain NUM1, stronger effect = lower value 0.656 | locus YDR162C, strain NBP2, stronger effect = lower value 0.0621 | locus YDR195W, strain ref2 0.698 | locus YDR297W, strain sur2, stronger effect = lower value 0.838 | locus YDR318W, strain mcm21, stronger effect = lower value 0.7 | locus YDR334W, strain swr1, stronger effect = lower value 0.901 | locus YDR388W, stronger effect = lower value 0.161 | locus YDR392W, strain spt3, stronger effect = lower value 0.622 | locus YDR502C, strain sam2, stronger effect = lower value 0.734 | locus YEL037C, strain rad23, stronger effect = lower value 0.895 | locus YEL061C, strain CIN8, stronger effect = lower value 0.598 | locus YER015W, strain faa2, stronger effect = lower value 0.81 | locus YER016W, strain bim1, stronger effect = lower value 0.9 | locus YER167W, strain BCK2, stronger effect = lower value 0.704 | locus YFR010W, strain ubp6, stronger effect = lower value 0.104 | locus YGL086W, strain mad1, stronger effect = lower value 0.501 | locus YGL173C, strain kem1, stronger effect = lower value 0.885 | locus YGL248W, strain PDE1, stronger effect = lower value 0.298 | locus YGL253W, strain hxk2, stronger effect = lower value 0.575 | locus YGR078C, strain PAC10, stronger effect = lower value 0.523 | locus YGR135W, strain pre9, stronger effect = lower value 0.272 | locus YGR229C, strain SMI1, stronger effect = lower value 0.0868 | locus YGR252W, strain gcn5, stronger effect = lower value 0.68 | locus YHR013C, strain ard1, stronger effect = lower value 0.336 | locus YHR027C, strain rpn1, stronger effect = lower value 0.717 | locus YHR079C, strain IRE1 (second series), stronger effect = lower value 0.916 | locus YHR129C, strain ARP1, stronger effect = lower value 0.831 | locus YHR200W, strain rpn10, stronger effect = lower value 0.494 | locus YIL066C, strain RNR3, stronger effect = lower value 0.258 | locus YIL073C, strain SPO22, stronger effect = lower value 0.119 | locus YIR030C, strain dcg1, stronger effect = lower value 0.919 | locus YJL092W, strain hpr5, stronger effect = lower value 0.89 | locus YJL095W, strain BCK1 (second series), stronger effect = lower value 0.84 | locus YJL129C, strain trk1, stronger effect = lower value 0.479 | locus YJL164C, strain tpk1, stronger effect = lower value 0.622 | locus YJL166W, strain qcr8, stronger effect = lower value 0.622 | locus YJL187C, strain SWE1 (second series), stronger effect = lower value 0.32 | locus YJR043C, strain POL32, stronger effect = lower value 0.524 | locus YJR075W, strain HOC1, stronger effect = lower value 0.174
inactive: locus YBR021W, strain FUR4, stronger effect = lower value 1.05 | locus YBR171W, strain sec66, stronger effect = lower value 1 | locus YBR229C, strain ROT2, stronger effect = lower value 1.01 | locus YCL029C, strain bik1, stronger effect = lower value 0.961 | locus YDL040C, strain nat1, stronger effect = lower value 1 | locus YDL185W, strain tfp1, stronger effect = lower value 0.993 | locus YDR001C, strain nth1, stronger effect = lower value 0.964 | locus YDR137W, strain rgp1, stronger effect = lower value 0.942 | locus YDR159W, strain sac3, stronger effect = lower value 1.09 | locus YDR335W, strain msn5, stronger effect = lower value 0.927 | locus YEL003W, strain gim4, stronger effect = lower value 0.984 | locus YEL061C, strain CIN8 (second series), stronger effect = lower value 0.937 | locus YER110C, stronger effect = lower value 1 | locus YER111C, strain swi4, stronger effect = lower value 0.981 | locus YER155C, strain BEM2 (second series), stronger effect = lower value 0.938 | locus YER155C, strain BEM2, stronger effect = lower value 1.01 | locus YGL078C, strain dbp3, stronger effect = lower value 0.981 | locus YGL167C, strain pmr1, stronger effect = lower value 1.02 | locus YGL227W, strain vid30, stronger effect = lower value 0.989 | locus YGL240W, strain doc1, stronger effect = lower value 0.994 | locus YHR079C, strain IRE1, stronger effect = lower value 0.921 | locus YHR094C, strain hxt1, stronger effect = lower value 1 | locus YHR142W, strain chs7, stronger effect = lower value 0.92 | locus YIL125W, strain kgd1, stronger effect = lower value 1.01 | locus YJL115W, strain asf1, stronger effect = lower value 1.02 | locus YJL134W, strain LCB3, stronger effect = lower value 1.02 | locus YJL154C, strain vps35, stronger effect = lower value 1.01 | locus YJL168C, strain set2, stronger effect = lower value 1.01 | locus YJR066W, strain TOR1, stronger effect = lower value 0.911
0.133 (active) and 0.945 (inactive): locus YHR030C, strain SLT2, stronger effect = lower value
